# Screens as filed in PubChem BioAssay.
# HepG2 tox – counter-screen for TGF-b inhibitors: cytotoxicity in HepG2 cells. 410,000 tested, 0.76% active. AID 588856. Potency, µM (doses to about 46.1 µM), without a hit: top-dose activity change, negative = cytotoxicity, usual class: cytotoxic. HepG2 CAGA-GFP viability, ATP luminescence, 18 h; note: potency is the fitted concentration of half-maximal effect
#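 CellTiter-Glo luminescence gave cytotoxicity after 18 hours at 37 degrees C. The cells were HepG2 CAGA-GFP in 1% FBS DMEM, stimulated with 500 pg/mL TGF-beta after compound addition. %Activity was normalised to no-cell wells (complete cell-killing) and DMSO (no toxicity), and curves were fitted and classified.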
# IL-1B inflam inh – blocks inflammasome-driven IL-1 beta release; THP-1 LPS/ATP IL-1B secretion, AlphaLISA, 16 h; stronger effect = lower value; activity change, % at 57.5 µM; 360,000 tested, 4.7% active; AID 743279; in the data active = activity change below about -50%; inconclusive = mostly about -30% to -49%; note: % is set by controls: 0 for no effect and ±100 for the full control effect
#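 THP-1 cells pretreated 1 hr with compounds (up to 57.5 uM final), then stimulated with LPS (250 ng/mL final) plus ATP (1.25 mM final); secreted IL-1B measured by AlphaLISA after 16 hr, decreased signal indicating inhibition.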
# TDP1 inh – inhibitors of human tyrosyl-DNA phosphodiesterase TDP1. AID 485290. 350,000 tested, 0.28% active. Potency, µM (highest dose often 130 µM), for inactives: at the highest dose activity change, negative = inhibition, actives largely listed as inhibitors. recombinant TDP1, AlphaScreen DNA substrate cleavage; note: potency is the fitted concentration of half-maximal effect; % is set by controls: 0 for no effect and ±100 for the full control effect; nearly all actives have a fitted effect of over 40% in size
# Target sequence (Q9NUW8 whole entry, looked up): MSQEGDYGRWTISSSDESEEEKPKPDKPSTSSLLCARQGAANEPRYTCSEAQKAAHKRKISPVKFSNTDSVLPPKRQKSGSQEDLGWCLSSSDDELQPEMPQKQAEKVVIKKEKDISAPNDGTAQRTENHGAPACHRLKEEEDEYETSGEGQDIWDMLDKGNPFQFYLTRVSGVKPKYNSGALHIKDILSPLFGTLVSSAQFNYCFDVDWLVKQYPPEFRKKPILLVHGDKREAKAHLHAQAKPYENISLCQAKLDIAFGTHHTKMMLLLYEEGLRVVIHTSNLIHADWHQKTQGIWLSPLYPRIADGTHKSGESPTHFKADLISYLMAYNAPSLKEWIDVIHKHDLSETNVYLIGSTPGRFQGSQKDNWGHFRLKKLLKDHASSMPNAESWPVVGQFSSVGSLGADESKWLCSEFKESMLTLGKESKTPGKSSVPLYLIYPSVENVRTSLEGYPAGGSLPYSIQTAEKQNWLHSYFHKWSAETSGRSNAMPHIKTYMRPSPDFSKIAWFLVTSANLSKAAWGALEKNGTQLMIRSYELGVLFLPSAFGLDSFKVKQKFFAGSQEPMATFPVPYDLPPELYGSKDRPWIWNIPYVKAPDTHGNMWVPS
#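 Recombinant E. coli-expressed Tdp1 (1 nM) preincubated with compound 15 min at RT, then 5'-biotin/3'-phosphotyrosine-FITC DNA substrate (15 nM) added for 5 min. AlphaScreen beads (10 ug/ml) added, 10 min RT; tyrosine-FITC cleavage read as signal loss.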
# TDP1 cell noCPT – qHTS for Inhibitors of human tyrosyl-DNA phosphodiesterase 1 (TDP1): qHTS in cells in absence of CPT; DT40 Tdp1-/- hTDP1 cells, no CPT, ATP luminescence, 48 h; Potency, µM (doses to about 46.2 µM), without a hit: top-dose activity change, negative = growth inhibition, usual class: inhibitors; 420,000 tested, 15% active; note: potency is the fitted concentration of half-maximal effect; % is set by controls: 0 for no effect and ±100 for the full control effect; nearly all actives have a fitted effect of over 55% in size
#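 A cellular qHTS used chicken DT40 cells lacking endogenous Tdp1 but carrying stably transfected human TDP1. Compounds were applied without camptothecin, and cell growth kinetics were judged by ATP-dependent luminescence after ≥48 hr.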
# TDP1 cell CPT – DT40-hTDP1 cell growth loss with CPT; 420,000 tested, 12% active; chicken DT40 Tdp1-/-;hTDP1 cells + 20 nM CPT, ATP luminescence, 48 h; Potency, µM (top dose mostly 46.2 µM), for inactives: at the top dose activity change, negative = growth inhibition, usual class: inhibitors; note: potency is the fitted concentration of half-maximal effect; % is set by controls: 0 for no effect and ±100 for the full control effect; nearly all actives have a fitted effect of over 55% in size
#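 Chicken DT40 Tdp1-/- cells complemented with human TDP1, 400 cells/well, exposed to compounds plus 20 nM camptothecin for at least 48 h at 37 C; viability read as ATP content by CellTiter-Glo luminescence.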
# TGFb SMAD3 inh – TGF-b pathway inhibition. HepG2 CAGA-GFP TGF-b/SMAD3 reporter, GFP fluorescence, 18 h; TGF-beta stimulated, 500 pg/mL final. 410,000 tested, 1.2% active. AID 588855. Potency, µM (series often up to 46.1 µM), for the others: at the top dose activity, negative = inhibition, actives largely listed as inhibitors; note: potency is the fitted concentration of half-maximal effect; % is set by controls: 0 for no effect and ±100 for the full control effect; nearly all actives have a fitted effect of over 65% in size
#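 Read-out: total well GFP (ex488/em500-530) summed from mean per-cell fluorescence. Cells: HEPG2 CAGA-GFP, 1% FBS DMEM, 18 h at 37 degrees C with 500 pg/mL final TGF-beta. Unstimulated wells served as the full-inhibition control; stimulated DMSO wells = 0%.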
# Starred values were filed as active, the others as inactive; ? = inconclusive; · = no result given; [ ] = dose if it differs, or a comment. Compounds with a hit are over-represented: about 19% of the library has one in this group of screens. Unless noted, calls come from the whole dose curve; as a rule, active = well fitted curve in the direction sought with a large enough effect; inconclusive = small, poorly fitted or top-dose-only effect, or another doubt; inactive = no such curve, though single readings can be large; an effect the other way counts as inactive or inconclusive.
SMILES,HepG2 tox,IL-1B inflam inh,TDP1 inh,TDP1 cell noCPT,TDP1 cell CPT,TGFb SMAD3 inh
CC(Sc1nnc2c(n1)[nH]c1ccccc12)C(=O)NC1CCCCC1 (stereo not given),-19%,-28,·,21µM*,23µM*,-11%
Cc1nn(-c2ccccc2)c(C)c1NC(=O)COC(=O)c1cc(Br)ccc1O,-16%,-14,·,-14%,-4%,0%
CCOC(=O)c1sc2nccc(OC)c2c1N=CNOC,0%,-13,6%,-26%,4%,2%
Cc1ccc2oc(C(=O)NCC3CCOCC3)c(C)c2c1,-11%,-15,1%,-2%,-16%,0%
CSCC[C@H](NC(=O)[C@H](CC(C)C)NC(=O)CNC(=O)[C@H](Cc1ccc(O)cc1)NC(=O)[C@H](Cc1ccccc1)NC(=O)[C@H](CCCCN)NC(=O)[C@H](CC(N)=O)NC(=O)[C@@H]1CCCN1C(=O)[C@H](CC(=O)O)NC(=O)[C@H](C)NC(=O)[C@@H]1CCC(=O)N1)C(N)=O,·,·,7%,·,·,·
CCOC(=O)C(C)(C)N(Cc1cccc(C)c1)S(=O)(=O)c1ccc(Cl)c([N+](=O)[O-])c1,-114%,?,0%,15µM*,23µM*,?
CCCCC1=CC2=CC(=O)C(C)(OC(=O)CC)C(=O)C2=CN1CCCN(CC)CC (stereo not given),·,·,8%[12.3 µM],·,·,·
OC(c1ccccc1)c1nc(-c2cccc(F)c2)cs1 (stereo not given),-3%,5,·,-23%,-19%,8%
CCCC[C@@H]1C[C@H]1[C@@H](NC(=O)c1cccs1)c1ccc(C(F)(F)F)cc1,-24%,-28,·,21µM*,?,-22%
Cc1ccc(C(=O)Nc2ccccc2N2CCCCC2)cc1S(=O)(=O)N1CCOCC1,-10%,-9,·,?,?,-4%
Cc1ccccc1/C=C\c1nc2ccccc2c(=O)[nH]1,-38%,0,-19%,16µM*,26µM*,?
Cc1ccccc1OCC(=O)OCC(=O)NCCc1ccccc1,-5%,-4,0%,-7%,-9%,-6%
CCOC(=O)C1CN(S(C)(=O)=O)c2cc(CC(=O)OC)ccc2O1 (stereo not given),-4%,-101*,5%,11%,8%,-6%
O=C(Nc1ccccc1-c1ccccc1)NC1CC2CCCC(C1)N2Cc1ccc(F)cc1 (stereo not given),-15%,-61*,2%,23µM*,21µM*,-5%
NC(=O)CCN(C1CCCCC1)S(=O)(=O)c1cccc2nsnc12,7%,1,-7%,-2%,7%,16%
COc1cc(/C=C/c2cccc[n+]2C)ccc1OCC(=O)Nc1cccc(Cl)c1,-10%,-71*,·,18µM*,-18%,31%
CCC(=O)N1c2ccccc2CC1C(=O)NCCN1CCN(c2cccc(C(F)(F)F)c2)CC1 (stereo not given),-1%,·,1%,29µM*,16µM*,-7%
CC(C)C[C@H]1CN([C@@H](Cc2ccc(O)cc2)CN2CCC[C@H]2CN2C(=O)C(=O)NC[C@@H]2Cc2ccccc2)C(=O)C(=O)N1CC1CCCCCC1,·,-82*,·,?,?,·
Cc1ccc(NC(=O)COc2coc(CN3CCc4ccccc43)cc2=O)cc1Cl,-28%,-6,·,15µM*,23µM*,?
N#C/C(=C/C1=C(N2CCOCC2)C(=C/c2ccc(Cl)cc2Cl)/CC1)C(=O)Nc1ccccc1F,4%,2,·,10µM*,?,0%
O=C(c1ccc([N+](=O)[O-])o1)N1CCCCCC1,-62%,-1,-2%,-13%,?,?
CCOc1ccc(NS(=O)(=O)c2ccc(OCC)c3ncccc23)cc1,-29%,29,5%,10µM*,11µM*,-7%
CCCc1nnc(NC(=O)c2nc(SCC)ncc2Cl)s1,-10%,·,-1%,-4%,-29%,-1%
CN(C)CCCN(C(=O)COc1ccc(Cl)cc1)c1nc2cc3c(cc2s1)OCCO3,12%,-94*,·,?,-28%,-16%
COc1ccc(C(CNC(=O)c2oc3ccc(C)cc3c2C)N2CCOCC2)cc1 (stereo not given),7%,·,4%,-94%,23µM*,-15%
SMILES,HepG2 tox,IL-1B inflam inh,TDP1 inh,TDP1 cell noCPT,TDP1 cell CPT,TGFb SMAD3 inh
CCOc1cccc2cc(-c3csc(NC(=O)CCC(=O)NCCCN4CCC(C)CC4)n3)c(=O)oc12,·,·,0%,·,·,·
COc1cccc(-n2cc(C(=O)NCCCOC(C)C)c3ccccc3c2=O)c1,-9%,-24,·,6%,-9%,2%
COc1ccc(S(=O)(=O)Nc2ccccc2OC)cc1NC(=O)CC1CC2CCC1C2 (stereo not given),-5%,2,6%,16µM*,?,-16%
Cn1cccc1C(=O)N1CCC2(CC1)CN(C(=O)Nc1ccccc1)C2,·,·,·,-21%,12%,·
COc1ccccc1N(CC(=O)Nc1ccc2c(c1)OCCO2)S(=O)(=O)c1ccc(C)cc1,29%,-10,6%,9.2µM*,?,0%
CC1CCN(c2oc(-c3ccc(COc4ccc(Cl)cc4)o3)nc2C#N)CC1,-13%,·,4%,?,?,-21%
O=C(Cn1c(=O)nc(-c2ccccc2)c2ccccc21)NCCc1ccccc1,5%,·,6%,-2%,5%,1%
CN(C)c1ccc(-c2nc3cnccn3c2Nc2cccc(C(F)(F)F)c2)cc1,-5%,·,9%,?,26µM*,-23%
Cc1ccc(S(=O)(=O)NCC(=O)OCC(=O)N2C(C)CCCC2C)cc1 (stereo not given),-5%,-30,0%,2%,0%,-4%
COc1cc(C(O)c2nc(-c3cccc(NC(C)=O)c3)cs2)ccc1F (stereo not given),-20%,19,·,16µM*,?,7%
O=C(CSc1nc2c([nH]c3ccccc32)c(=O)n1-c1cccc(Cl)c1)NCC1CCCO1 (stereo not given),-9%,·,3%,-19%,-17%,16%
Cc1cc(C)c(NC(=S)N(CCN2CCCCC2)Cc2ccco2)c(C)c1,4%,-3,0%,16µM*,?,-27%
Cc1ccccc1Cn1ccc(NC(=O)c2cc3ncc(Br)cn3n2)n1,14%,3,?,3%,7%,-8%
Cc1cc(N2CCC(C)CC2)nc2ccc(NC(=O)Cc3ccccc3Br)cc12,-19%,·,3%,13µM*,21µM*,?
Cc1c(C)c(C)c(/C=C/c2ccnc3ccccc23)c(C)c1C,-39%,·,·,11µM*,11µM*,-15%
